# Source: PubChem BioAssay (The Scripps Research Institute Molecular Screening Center)
# In the library only some 2.6% were active in any assay of this set; here they are far more common.
# PAFAH1B3 FP inh – inhibitors of human PAFAH1B3; AID 492972; inhibition, % at 3.39 µM; 340,000 compounds, 0.28% hits; recombinant PAFAH1B3, FP-rhodamine probe, fluorescence polarization;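 active = inhibition above the screen-wide average of all tested compounds plus 3 SD, cut at about 25% in these data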;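 also: 0% = enzyme with DMSO only and 100% = wells lacking PAFAH1B3 protein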
# Target sequence (Q15102 whole entry, looked up): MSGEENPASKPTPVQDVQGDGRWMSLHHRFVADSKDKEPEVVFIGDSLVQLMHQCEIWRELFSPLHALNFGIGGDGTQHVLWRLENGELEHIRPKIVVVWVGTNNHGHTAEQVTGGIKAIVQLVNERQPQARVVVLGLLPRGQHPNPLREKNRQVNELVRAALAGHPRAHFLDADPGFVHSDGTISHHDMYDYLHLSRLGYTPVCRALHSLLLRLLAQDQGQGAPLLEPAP
# PKA-R2B act – activates the human PKA-R2B holoenzyme complex; P22694+P31323; PKA-R2B holoenzyme dissociation, Cy5-IP20 fluorescence polarization; R2B truncated from residue 108, S112A mutant; 0% DMSO only, 100% 113 µM cGMP; activation, % at 11.4 µM; 340,000 compounds, 0.079% hits;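 active = activation above a cutoff set at the mean over all compounds plus 3 SD, cut at about 18% in these data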;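 also: higher means more holoenzyme dissociation and a rise in polarization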
# Target sequence (P31323 whole entry, looked up, other chains not shown, the tested form may be a part): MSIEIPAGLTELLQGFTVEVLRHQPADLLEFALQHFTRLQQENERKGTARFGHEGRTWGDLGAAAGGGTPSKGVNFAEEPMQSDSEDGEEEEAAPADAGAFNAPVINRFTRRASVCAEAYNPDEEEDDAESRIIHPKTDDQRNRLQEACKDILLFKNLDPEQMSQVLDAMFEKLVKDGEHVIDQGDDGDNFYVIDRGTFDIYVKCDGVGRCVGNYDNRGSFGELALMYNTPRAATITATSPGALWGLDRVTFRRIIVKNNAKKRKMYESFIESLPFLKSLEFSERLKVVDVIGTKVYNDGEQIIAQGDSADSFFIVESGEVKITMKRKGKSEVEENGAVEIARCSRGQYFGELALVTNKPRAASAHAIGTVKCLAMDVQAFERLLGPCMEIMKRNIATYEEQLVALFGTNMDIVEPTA
# PKA-R1A act – activates the PKA-R1A holoenzyme complex; PKA-R1A dissociation, Cy5-IP20 fluorescence polarization; scaled: DMSO 0%, 113 µM cGMP 100%; 340,000 compounds, 0.083% hits; activation, % at 11.4 µM;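 active = percent activation above the mean of all tested compounds plus 3 SD, cut at about 19% in these data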;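 also: higher means more PKAc released from R1A so a rise in polarization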
# PAFAH1B2 inh – inhibitors of human PAFAH1B2. P68402. 340,000 compounds, 1.2% hits. AID 492953. recombinant PAFAH1B2, FP-rhodamine activity probe, fluorescence polarization. inhibition, % at 3.39 µM;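 active = inhibition above the mean of all tested compounds plus 3 SD, cut at about 24% in these data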;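 also: 0% = enzyme with DMSO and 100% = wells lacking PAFAH1B2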
# pPAFAH FP inh – inhibitors of human plasma PAF acetylhydrolase (pPAFAH); Q13093; recombinant pPAFAH, FP-rhodamine probe fluorescence polarization; inhibition, % at 3.39 µM; 330,000 compounds, 1.5% hits; AID 463082;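 active = inhibition above the mean inhibition across the screen plus 3 SD, cut at about 25% in these data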;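 also: inhibitors block binding of the rhodamine activity-based probe so polarization drops; 0% = enzyme with DMSO and 100% = wells lacking pPAFAH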
# PAFAH2 inh – inhibitors of human PAFAH2; 340,000 compounds, 0.99% hits; recombinant PAFAH2, FP-rhodamine activity probe, fluorescence polarization; inhibition, % at 3.39 µM; Q99487; AID 492956;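 active = inhibition above the mean over all tested compounds plus 3 SD, cut at about 30% in these data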;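 also: inhibitors block probe labeling of enzyme so polarization drops; 0% = enzyme with DMSO and 100% = wells lacking PAFAH2 protein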
# * marks the source's active call; other numbers are inactive results; . = not tested or not shown.
SMILES,PAFAH1B3 FP inh,PKA-R2B act,PKA-R1A act,PAFAH1B2 inh,pPAFAH FP inh,PAFAH2 inh
Cc1onc(-c2ccccc2Cl)c1C(=O)Oc1cc(N)n(S(=O)(=O)c2ccc(F)cc2)n1,10.6,-0.4,-6.2,35.9*,5.7,3.5
CCNc1nc(SC(C(C)=O)C(C)=O)nc(N(C)C)n1,12.8,12.6,4.3,-0.1,0.8,5.2
CNc1ccccc1C(=O)OC(C)C(=O)Nc1ccc(Cl)cn1 (stereo not drawn),0.6,-2.9,13.7,-3.1,-0.9,-1.1
Cc1ccc(OCC(=O)c2ccc(Cl)s2)c([N+](=O)[O-])n1,8.1,-14.0,-10.5,4.7,24.6*,2.5
O=C(NCC1CCCN(Cc2cccc(F)c2)C1)c1cccc2ccccc12 (stereo not drawn),2.3,9.7,2.5,-0.7,3.1,-7.5
COc1ccc(C(C(=O)NCC2CCCO2)N(C(=O)CNC(=O)c2ccco2)c2ccccc2)cc1OC (stereo not drawn),5.5,4.0,7.1,0.7,-1.4,-0.2
CC(C)(C)c1ccc(/C=N/NC(=S)Nc2cccnc2)cc1,.,.,.,.,5.4,.
COc1cccc(C(C)=NNc2ccc([N+](=O)[O-])cc2[N+](=O)[O-])c1OC,.,4.9,11.0,.,.,.
O=C(N/N=C/c1ccc(O)cc1O)c1ccc(CN2C(=O)c3cccc4cccc2c34)cc1,35.2*,3.3,1.0,43.0*,29.7*,38.7*
O=C(NCC(c1ccco1)N1CCCCC1)c1ccc(S(=O)(=O)Nc2ccccc2)cc1 (stereo not drawn),2.4,-6.5,10.6,1.0,30.4*,0.2
COC(=O)CCC(=O)OC1(C)C(=O)C=C2C=C(C3CC3)OC=C2C1=O (stereo not drawn),.,.,.,.,26.3*,.
N#Cc1c(N)nc2c(c1N)CC(=O)N2c1ccc(Cl)cc1,19.1,-0.2,-1.7,24.4*,8.2,2.6
CCCCNc1ncnc2sc3c(c12)CCN(CCC)C3,7.4,9.1,-0.9,-1.2,-0.5,6.7
O=C1NN(c2ccc(Cl)c(Cl)c2)C(=O)/C1=C/c1ccc(-c2ccccc2C(=O)O)o1,4.1,-10.5,6.8,26.4*,.,30.4*
O=C(O)CCCCCCCCCCCc1ccccc1,9.8,-7.0,-13.0,54.7*,25.2*,16.3
CN(C)c1ccc(N2C(=O)CC(Nc3ccc(N4CCOCC4)cc3)C2=O)cc1 (stereo not drawn),-7.6,-2.2,-1.4,-1.2,6.8,5.8
C/C(=N\NC(=O)c1ccc(Br)cc1)C1C(=O)c2ccccc2C1=O,29.3*,-9.0,-6.5,14.6,25.2*,16.3
CCN1CCN(C(=S)NC(=O)c2cccs2)CC1,3.5,0.9,3.3,3.6,-1.4,-5.2
Cc1ccc(NC(=O)CSc2n[nH]c(-c3ccncc3)n2)cc1C,-0.3,-10.4,-4.3,3.6,28.9*,-2.9
CCCCOc1ccc(C2OC34CCCCC3C(C#N)(C#N)C2(C#N)C(=N)O4)cc1 (stereo not drawn),56.5*,2.3,1.6,38.5*,23.9,42.4*
COc1ccc(S(=O)(=O)Nc2ccccc2C(=O)NCc2ccco2)cc1,-4.0,5.3,4.6,1.1,1.7,4.7
COC(=O)c1ccc(CSCc2ccc(C#N)cc2)cc1,.,.,.,.,5.4,.
Cc1ncc(CN2CCC(C(=O)Nc3cccc(-c4cscn4)c3)CC2)cn1,1.1,-2.4,-0.9,-2.9,1.5,-2.0
Cc1cccc(OCC(=O)Nc2ccc(N3CCCC3)cc2)c1C,6.2,-3.0,-2.6,4.7,30.1*,11.4
COc1ccc(S(=O)(=O)N2CCC(C(=O)Nc3ccc(S(=O)(=O)N4CCCC4)cc3)CC2)cc1OC,4.4,-2.8,-5.9,-1.4,1.4,-2.8
SMILES,PAFAH1B3 FP inh,PKA-R2B act,PKA-R1A act,PAFAH1B2 inh,pPAFAH FP inh,PAFAH2 inh
CC1(O)C(=O)C=C2C=C(c3ccsc3)OC=C2C1=O (stereo not drawn),.,.,.,.,42.2*,.
CCOc1ccccc1N1CCN(Cc2cccc(OC)c2O)CC1,6.8,5.6,-5.7,0.6,-0.2,-1.7
CCCC(=O)NC(c1cccs1)c1cc(Cl)c2cccnc2c1O (stereo not drawn),9.6,-12.8,-7.4,4.2,33.0*,4.0
CCc1nnc(NC(=O)CS(=O)(=O)c2ccccc2)s1,1.9,-1.1,7.1,3.1,-4.5,0.2
O=C(Oc1cccc(C(=S)N2CCOCC2)c1)c1ccccc1,-3.4,-3.8,-5.7,6.5,5.2,-2.1
CCc1ccc(S(=O)(=O)Nc2cc3c(cc2N2CCOCC2)n(C)c(=O)c(=O)n3C)cc1,9.4,-3.3,5.7,26.1*,4.0,15.6
NS(=O)(=O)c1ccc(CCNC(=O)c2ccc3nccnc3c2)cc1,3.9,-0.4,8.8,7.6,29.5*,6.7
CCN(CC)C(=O)CSc1nc(-c2cccs2)cc(-c2cccs2)c1C#N,3.1,0.1,4.5,1.7,3.5,-10.2
CCCOc1ccc(C(=O)NCCC(=O)NCCCC(=O)O)cc1,6.3,-4.4,-7.8,-1.4,1.5,0.2
COc1ccc(C(=O)OCC(=O)Nc2ccc(OC(F)F)cc2)c(OC)c1,7.3,0.1,-5.0,4.7,32.9*,67.8*
CCC(CCC(=O)Nc1cccc([N+](=O)[O-])c1)C(=O)O (stereo not drawn),3.2,-5.5,2.9,2.1,1.5,2.4
COc1ccc([C@@H]2CC=C(C(=O)O)[C@H](c3ccc(C(C)(C)C)cc3)N2S(=O)(=O)c2ccc(C)cc2)cc1OC,-1.7,-2.8,-0.9,13.2,3.1,-2.7
O=C1C=CC(=O)c2c(O)c(N3CCN(CCO)CC3)c(Cl)c(O)c21,49.5*,-11.9,-3.1,27.5*,.,40.7*
COC(=O)Nc1nc(-c2ccccc2)c(C(=O)c2ccc(Cl)cc2)s1,4.8,-2.8,-11.0,9.1,2.1,9.5
O=S(=O)(c1ccc(F)c(F)c1)N1CCN(CCc2ccccc2)CC1,8.2,1.4,-11.2,-0.4,-1.4,-0.5
COc1ccc(Nc2ncnc3sc(-c4ccccc4)cc23)cc1OC,31.9*,-2.4,-12.7,17.7,31.8*,-31.5
CCc1ccc(NC(=O)CSc2nc(CSc3ccc(C)cc3)cc(=O)[nH]2)cc1,1.6,-8.7,-3.8,54.3*,26.9*,2.1
Cc1ccsc1C(=O)OCC(=O)NCCNC(=O)COC(=O)c1sccc1C,-1.6,-11.0,-0.1,2.6,3.2,2.3
CCCOc1ccc(C(=O)N/N=C/c2c[nH]c3ccc(Br)cc23)cc1,9.2,-14.0,-8.0,7.4,27.0*,-0.5
Cc1ccc(NC(=O)COC(=O)CCC2CCCC2)cc1S(=O)(=O)N1CCOCC1,0.4,2.8,-2.1,4.2,33.3*,32.4*
Cc1nnsc1C(=O)NC(C)C12CC3CC(CC(C3)C1)C2 (stereo not drawn),3.1,9.3,-5.2,29.3*,1.4,4.7
